# From PubChem BioAssay
# Rin1 Abl inh = inhibitors of human Rin1-Abl protein interaction; P00519+Q13671; 0.4% of 360,000 active; TR-FRET Rin1/Abl binding, biochemical; inhibition, % at 7.35 µM; in the data active means inhibition above about 5%, passing the limit was not always enough
# MBD2 inh = blocks human MBD2 binding to methylated DNA; inhibition, % at 4.4 µM; Q9UBB5; TR-FRET, MBD2 binding to methylated oligonucleotide; AID 686964; 0.31% of 370,000 active; in the data active means inhibition above about 13%
# Target sequence (Q9UBB5 whole entry, looked up): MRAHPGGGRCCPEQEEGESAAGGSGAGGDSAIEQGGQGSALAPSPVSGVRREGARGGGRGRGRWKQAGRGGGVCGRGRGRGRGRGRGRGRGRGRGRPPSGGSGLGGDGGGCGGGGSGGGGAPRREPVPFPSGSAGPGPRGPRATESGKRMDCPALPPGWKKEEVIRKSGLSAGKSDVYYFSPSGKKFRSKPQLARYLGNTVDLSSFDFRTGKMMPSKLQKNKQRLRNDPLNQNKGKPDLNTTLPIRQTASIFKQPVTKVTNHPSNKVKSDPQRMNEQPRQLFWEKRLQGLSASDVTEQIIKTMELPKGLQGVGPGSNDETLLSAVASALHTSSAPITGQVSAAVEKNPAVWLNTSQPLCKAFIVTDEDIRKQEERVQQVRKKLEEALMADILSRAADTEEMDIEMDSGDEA
# LEDGF integ inh = blocks HIV-1 LEDGF/p75-dependent DNA integration | TR-FRET IN-LEDGF/p75 DNA integration, Eu/Cy5 | inhibition, % at 3.7 µM | 0.64% of 370,000 active;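 active means inhibition above the screen-wide mean plus 3 SD, cut at about 13% in these data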;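 further: signal is the Cy5 over europium emission ratio at 671 and 618 nm; 0% = plate median of compound wells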
# UHRF1 MBD2 ctr = human UHRF1 methylated DNA binding inhibitors | inhibition, % at 4.4 µM | UHRF1 binding to methylated oligo, TR-FRET | 0.75% of 370,000 active | Q96T88; in the data active means inhibition above about 21%;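 further: UHRF1 SRA domain binding a hemimethylated CpG hairpin DNA probe; 0% = median of test compound wells and 100% = reference inhibitor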
# proKLK7 act = proKLK7 (human) activation, primary screen | P49862 | purified proKLK7, EDANS-DABCYL substrate fluorescence; 100% is mature enzyme control, 0% vehicle | activation, % at 7 µM | 0.9% of 370,000 active | AID 652039;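 active means activation above the mean of all tested compounds plus 3 SD, computed per campaign excluding outliers beyond control limits, cut at about 13% in these data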
# Neddylation inh = blocks human cullin neddylation | P61081+Q13564 | TR-FRET cullin neddylation, biochemical | calls only at 25 µM | 0.58% of 360,000 active; in the data active means inhibition above about 36%
# KLK7 act conf = proKLK7 activation, confirmation. AID 686949. shares compounds with proKLK7 act. purified proKLK7, EDANS-DABCYL substrate fluorescence; scaled: vehicle 0, mature enzyme 100. activation, % at 7 µM. 68% of 3,200 active;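 active means activation, as change over the incubation, above the mean of all tested compounds plus 3 SD, cut at about 13% in these data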
# EDANS interfere = fluorescence interference counter-screen for KLK7 activators. activation, % at 7 µM. EDANS-DABCYL substrate fluorescence interference, no enzyme, 4 h; solvent 0%, active enzyme control 100%. AID 686952. 80% of 3,200 active. shares compounds with proKLK7 act;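 active means activation above the all-compound mean plus 3 SD, ignoring values outside control-based bounds, cut at about 4.8% in these data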;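 further: value is the 4 h activation minus the activation read at time zero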
# K7 EDANS ctr = counter-screen for kallikrein-7 activators: EDANS-DABCYL interference, dose response; shares compounds with proKLK7 act; EC50, µM; EDANS-DABCYL peptide fluorescence interference, no enzyme; AID 720493; 20% of 250 active;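 active means compounds that raise the fluorescence signal in this interference counterscreen, with EC50 at or below 10 µM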;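 further: intact quenched peptide substrate alone read at 355 nm excitation and 520 nm emission; signal is fluorescence gain from T0 to T4 after four hours at room temperature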
# * hit, by the source's call; i = inactive; x = not tested or not shown. Most compounds without a hit are left out; they make up all but 3.1% or so of the library.
SMILES,Rin1 Abl inh,MBD2 inh,LEDGF integ inh,UHRF1 MBD2 ctr,proKLK7 act,Neddylation inh,KLK7 act conf,EDANS interfere,others
CCCC(=O)Nc1nnc(S(=O)(=O)N(C)Cc2ccco2)s1,4,x,x,x,x,i,x,x,
CC(=O)NCCNc1nc2cc(-c3cccc(Cl)c3)sc2c(=O)n1C,-8,0,0,1,-1,i,x,x,
COc1ccc(Cl)cc1S(=O)(=O)N(C)CC(=O)N1CCOCC1,0,2,-4,-1,0,i,x,x,
CCc1nn(CC(=O)NCCN2CCOCC2)c(=O)c2cc3c(OC)cccc3n12,-7,-7,2,-3,27*,x,19*,28*,
Cc1cc(Nc2cccc(Cl)c2)nc(-c2ccccc2O)n1,4,-5,-2,1,265*,i,77*,105*,
Cc1cc(-c2nnc(CCC(=O)N3CCN(Cc4cccc(F)c4)CC3)o2)c(C)o1,-2,-7,9,0,0,i,x,x,
N#Cc1cc(-c2ccccc2)c[nH]c1=O,-4,0,1,-1,20*,x,7,10*,
O=C(Cn1cnc2cc([N+](=O)[O-])ccc2c1=O)Nc1ccc(N2CCOCC2)cc1,-5,-4,5,-2,0,i,x,x,
CC1Nc2nc(N(C)C)[nH]c(=O)c2NC1C (configuration not stated),0,1,3,-4,19*,x,12,18*,
CCOC(=O)CC(=O)CSc1nc2c(c(C)c1C#N)CCC2,0,-7,-2,-2,45*,i,75*,70*,
C=CCn1c(SCC(=O)Nc2ccc(Br)cc2)nc(O)c(CC)c1=O,2,6,1,2,0,i,x,x,
COc1ccc(OC)c(/C=C/C(=O)OCC(=O)N2CCCCC2)c1,-2,0,0,-1,22*,i,14*,14*,
COc1cc2c(cc1OC)CN(CC(=O)NC(=O)NCc1ccco1)CC2,4,-3,-2,2,48*,x,14*,14*,
CNc1cncc(-c2cccc(C(=O)NC3CC3)c2)n1,-2,5,-1,0,54*,x,47*,55*,
Cc1cc(C(=O)OCC(=O)NCCc2ccc(S(N)(=O)=O)cc2)c2ccccc2n1,-3,-2,0,-4,-1,i,x,x,
CC(C)OCCOc1ccc2oc(-c3ccco3)cc(=O)c2c1,-2,1,0,15,24*,x,37*,-6,K7 EDANS ctr=>69
O=C(/C=C1\NCC2c3ccccc3CCN2C1=O)c1ccccc1 (configuration not stated),2,0,-1,-6,6,i,x,x,
O=C1NC(c2ccco2)Nc2ccccc21 (configuration not stated),1,-1,-2,2,16*,i,17*,18*,
COc1ccccc1Oc1coc2c(CN3CCN(C)CC3)c(O)ccc2c1=O,-1,4,0,8,74*,x,74*,78*,
Cc1c(OC(C)C(=O)O)ccc2c3c(c(=O)oc12)CCCC3 (configuration not stated),-2,-3,5,-2,2,x,x,x,
CCN(CC)CCn1c(NC(=O)c2ccccc2O)nc2ccccc21,0,-3,12,-1,-5,x,x,x,
CC(C)CNC(=O)COC(=O)c1ccc(F)cc1Cl,0,3,0,3,-1,i,x,x,
O=C(NN1CCOCC1)c1cc(-c2cccs2)nc2ccccc12,-3,-8,5,-4,37*,x,33*,36*,
CC(C)CN1C(=O)c2ccc(NC(=O)c3ccccc3F)cc2C1=O,3,1,-1,-1,-4,x,x,x,
CCN(C1CCCCC1)S(=O)(=O)c1cc2c3c(c1)CCN3C(=O)CC2,4,-4,2,-2,0,i,x,x,
SMILES,Rin1 Abl inh,MBD2 inh,LEDGF integ inh,UHRF1 MBD2 ctr,proKLK7 act,Neddylation inh,KLK7 act conf,EDANS interfere,others
CCc1ccc(CCNC(=O)OCCCN2CCC3(CCC(c4ccccc4)CC3)C2=O)cc1 (configuration not stated),x,7,3,1,1,x,x,x,
O=C(C[C@H]1C[C@H](C(=O)N2CCOCC2)[C@@]2(CCC3CCCC3)c3[nH]c4cc(-c5ccco5)ccc4c3CCN2C1=O)NCCN1CCOCC1,0,-1,-1,-1,91*,x,90*,101*,
Cc1ccc(C)c(S(=O)(=O)Nc2ccc(C(=O)NCCc3ccccn3)cc2)c1,-3,-1,7,3,0,i,x,x,
CNC(=O)Cn1ncc2c(C)n(Cc3ccc(C)cc3)c(C)c2c1=O,1,2,0,-1,0,i,x,x,
COC(=O)c1cc(-c2ccc3ccccc3c2)c(=O)n2c1CCC2,x,0,-1,-1,-1,x,x,x,
CC(C)n1c(=N)c(C(=O)NCCc2ccccc2)cc2c(=O)n3ccccc3nc21,-3,-11,-1,-4,134*,i,-51,-64,
CCC1=NN(C(=O)c2cccnc2)C(O)(C(F)(F)F)C1 (configuration not stated),2,1,2,-3,0,i,x,x,
C=C(C)Cn1c2ccc(NC(=O)NCCc3cccs3)cc2c(=O)n1C,-3,-4,-2,-3,26*,x,19*,9.8*,K7 EDANS ctr=>70
COC(=O)Nc1cc([N+](=O)[O-])ccc1OC,-3,-3,-3,-1,-1,i,x,x,
CCCCCNC(=O)C(c1ccc(-c2ccccc2)cc1)n1c(=O)c(-c2ccccc2)nc2ccccc21 (configuration not stated),x,0,3,1,0,i,x,x,
Cc1cc(C)c2c(N)c(C(=O)NN3CC(=O)N(c4ccccc4F)CC3=O)sc2n1,-2,-1,-1,-3,112*,x,40*,42*,
CC(C)c1ccc2[nH]c3c(c2c1)CCCC3=O,-4,3,4,7,14*,x,-5,-3,
COc1cc(NC(=O)CCCl)cc(-n2cnnn2)c1,-2,-5,1,3,1,i,x,x,
